Screening data deposited in PubChem BioAssay by several laboratories.
FadD28 FP inh – blocks FadD28 binding to the bisubstrate probe. fluorescence polarization. inhibition, % at 12.5 µM. 360,000 compounds, 0.22% hits. AID 588549; in the data active = inhibition above about 8.5%, passing the limit was not always enough
Mtb betalactam – beta-lactam sensitization of Mtb H37Rv; inhibition, % at 25 µM; 330,000 compounds, 0.27% hits; AID 434955; M. tuberculosis H37Rv growth with meropenem, percent inhibition; call rule not given here;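 also: growth measured after seven days incubation then overnight dye step; 0% = bacteria only wells and 100% = bacteria with antibiotic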
Vc quorum ag – induces V. cholerae light production without autoinducers; activation, % at 18.7 µM; 350,000 compounds, 0.16% hits; V. cholerae BH1578 lux reporter, luminescence, 6 h; in the data active = activation mostly above about 9.7%, no sharp cut-off
Rv3671c inh – Rv3671c (M. tuberculosis) protease inhibition | inhibition, % at 5.96 µM | 320,000 compounds, 0.048% hits; in the data active = inhibition above about 38%;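 also: extracellular domain of Rv3671c used as enzyme; 0% = enzyme with DMSO and 100% = no enzyme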
Target sequence (P9WHR9 whole entry, looked up, the tested form may be a part): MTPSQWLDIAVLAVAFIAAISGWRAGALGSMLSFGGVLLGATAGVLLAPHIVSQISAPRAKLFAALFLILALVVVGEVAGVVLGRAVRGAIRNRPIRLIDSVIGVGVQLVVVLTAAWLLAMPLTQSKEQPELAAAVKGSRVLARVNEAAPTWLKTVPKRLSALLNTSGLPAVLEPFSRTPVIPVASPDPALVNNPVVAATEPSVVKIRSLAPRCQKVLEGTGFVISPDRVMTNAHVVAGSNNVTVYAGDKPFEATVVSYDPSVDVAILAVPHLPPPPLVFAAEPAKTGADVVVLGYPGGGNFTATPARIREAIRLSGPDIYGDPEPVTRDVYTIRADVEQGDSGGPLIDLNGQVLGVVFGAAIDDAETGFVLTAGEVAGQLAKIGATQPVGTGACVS
MazEF act – activators of E. coli MazEF toxin-antitoxin RNase. P0AE70. FAM/BHQ RNA-DNA oligo cleavage fluorescence, 5 h. activation, % at 20 µM. 350,000 compounds, 0.32% hits. AID 504720; in the data active = activation above about 50%
Target sequence (P0AE70 whole entry, looked up): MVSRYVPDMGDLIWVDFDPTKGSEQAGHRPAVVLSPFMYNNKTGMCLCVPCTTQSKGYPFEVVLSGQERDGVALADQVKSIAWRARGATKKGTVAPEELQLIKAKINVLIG
Mtb UGM inh – blocks M. tuberculosis UGM enzyme; 320,000 compounds, 0.06% hits; P9WIQ1; inhibition, % at 10 µM; purified UGM, fluorescence polarization probe displacement; in the data active = inhibition above about 10%, passing the limit was not always enough
Starred values were filed as active, the others as inactive; i = inactive; ? = inconclusive; . = not tested or not shown; + = active, no number. A selection: hits, their analogues and other compounds. The true share with any hit is near 0.74%.

SMILES	FadD28 FP inh	Mtb betalactam	Vc quorum ag	Rv3671c inh	MazEF act	Mtb UGM inh
C=CCn1c(CNC(=O)c2cccs2)nnc1SCC(=O)c1ccc(Br)cc1	-3	12	2	4	71*	-4
O=C(O)CNc1nc(NCc2ccc(Cl)cc2)ccc1[N+](=O)[O-]	1	.	-1	.	-1	.
O=C(Nc1ccccc1)c1nn(-c2ccccc2)c(=O)cc1C(F)(F)F	-3	4	-1	4	381*	1
O=C(O)C(c1ccccc1)N1C(=O)/C(=C\c2ccc(-c3ccccc3Cl)o2)SC1=S (stereo not given)	11*	0	i	-8	-338	1
Oc1ccc2ccccc2c1/C=N/Nc1nnc(-c2ncc[nH]2)c2ccccc12	-3	13	0	0	65*	5
COc1cccc(C(C)(O)c2nc(-c3ccc(OC)nc3)cs2)c1 (stereo not given)	0	.	i	.	.	.
Cc1cc(C)n(-c2nc3ccccc3nc2NCCc2ccccc2)n1	-4	0	.	-4	-16	0
COc1ccccc1[C@@]1(C)ON(c2ccccc2C(F)(F)F)C1=O	-2	-3	1	-1	-5	2
COc1ccc(C(=O)Nc2cccc([N+](=O)[O-])c2)cc1Br	-6	9	1	8	-5	1
COc1ccccc1/C=C1/SC(=S)N(CCC(=O)Nc2cccnc2)C1=O	.	-7	0	-8	435*	6
COc1cc(N2CCCC2)c(OC)cc1/C=C(/C#N)c1ccc(Br)cc1	-2	-10	0	0	-4	55*
COc1cccc(N2C(=O)Nc3ccc(Br)cc3C2(O)C(=O)NCCN(C)C)c1 (stereo not given)	-1	-12	1	-6	5	3
Cc1ccccc1NC(=O)c1cc2ccccc2o1	0	2	i	-1	6	0
CC(NC(=O)CN(C)S(=O)(=O)c1cccc2nsnc12)c1ccccc1 (stereo not given)	0	5	0	-9	97*	2
N#CC(C(=O)NCCc1ccccc1)c1nc2ccccc2nc1N1CCOCC1 (stereo not given)	1	-6	-3	5	928*	2
CC(C)(C)c1ccc(NC(=S)NCc2cccs2)cc1	42*	57	-1	-4	1	-1
N#C/C(=C(/O)CSc1ccccc1C(=O)O)c1nc2ccccc2s1	2	-2	0	0	0	14*
CC1(N=Cc2cc(Cl)ccc2O)COP(=O)(Nc2ccccc2)OC1 (stereo not given)	-1	.	i	.	2	.
CCOC(=O)c1sc(NC(=O)C2CC(=O)N(c3ccc4c(c3)OCCO4)C2)nc1C (stereo not given)	-2	56	0	-6	5	.
Cc1ccc(OC(C)C(=O)N2CC(=O)Nc3ccccc32)cc1 (stereo not given)	2	-1	0	-3	4	1
C/C(CC(=O)Nc1cc(C)ccn1)=N\NC(=O)C(=O)Nc1cccc(C)c1	-2	63	0	-9	195*	-1
Cc1cccc(C(O)c2ncc(-c3ccc4ccccc4c3)[nH]2)c1C (stereo not given)	0	.	i	.	.	.
Oc1ccc(Br)cc1/C=N/n1c(C2CCCCC2)n[nH]c1=S	16*	?	1	-3	3	-1
S=C(NCc1ccccc1)NCc1cccc(CNC(=S)NCc2ccccc2)c1	25*	24	4	-87	38	1
Cc1ccc(CNC(=O)C(Cc2ccccc2)NS(=O)(=O)c2ccc(Br)s2)cc1 (stereo not given)	50*	4	0	-6	-9	0
SMILES	FadD28 FP inh	Mtb betalactam	Vc quorum ag	Rv3671c inh	MazEF act	Mtb UGM inh
O=C(O)c1cc(-c2ccc(/C=N/Nc3ccc([N+](=O)[O-])cn3)o2)ccc1Cl	1	.	0	.	-1	.
Cc1ccc(C)c(Cn2c(O)c(N=NC(=S)Nc3ccccc3F)c3ccccc32)c1	-2	17	80*	-2	13	1
Cc1cc(OCC(=O)NCc2ccc(S(N)(=O)=O)cc2)c2c3c(c(=O)oc2c1)CCC3	-2	7	-11	0	72*	3
C=CCSc1nc2ccccc2c(=O)n1Cc1ccccc1	1	9	0	-15	-1	3
CCn1c(/C=C/c2ccccc2[N+](=O)[O-])nc2ccccc2c1=O	-1	-5	0	-2	3	1
C=CCc1c(C)nc(SCc2ccccc2)[nH]c1=O	-4	1	1	0	0	4
COc1ccc(Cn2c(-c3ccc(OC)cc3)nc3c(c(=O)c4ccccc4n3C)c2=O)cc1	.	12	.	0	.	-2
CCOC(=O)N1CCN(S(=O)(=O)c2ccc(C(=O)NNc3nc4c(C)cc(C)cc4s3)cc2)CC1	15*	-2	0	0	7	5
O=C1/C(=C\c2ccco2)SC(=S)N1Cc1ccccc1	4	-3	i	0	3	-1
COc1ccc(OC)c(NC(=O)C2=C(C)Nc3ncnn3C2c2cccs2)c1 (stereo not given)	-4	-9	+	-3	7	0
CC(=O)CSc1nc2cc3c(cc2cc1C#N)OCCO3	-1	5	-1	8	80*	-1
COc1ccc(NC(=O)Nc2ccc3c(c2)C(=O)N([C@H](C)CO)C[C@H](C)[C@@H](CN(C)S(=O)(=O)c2cccs2)O3)cc1	5	0	-2	7	0	-3
Nc1c(S(=O)(=O)O)cc(NC(=O)c2ccccc2)c2c1C(=O)c1ccccc1C2=O	26*	13	0	23	-21	1
CCS(=O)(=O)N1N=C(c2cccc(NS(C)(=O)=O)c2)CC1c1ccc(C)cc1 (stereo not given)	-2	3	0	-10	67*	1
COc1ccc(C(=O)c2ccsc2N)cc1	8.6*	4	i	-8	-4	-1
CCOCCCNc1nc2c(C)cccn2c(=O)c1/C=C1\SC(=S)N(CC(C)C)C1=O	1	5	0	-8	-427	-5
Cc1cc2c(SCC(=O)Nc3cccc(O)c3)ncnc2s1	19*	.	-1	.	-11	.
Cc1ccc(S(=O)(=O)N(C)CC(=O)NNC(=O)CCS(=O)(=O)c2ccccc2)cc1	-1	1	-5	1	1	-1
O=C1CC(=O)N(Cc2ccco2)C(=S)N1	29*	-3	-1	-36	-31	-6
COc1ccc(/C=C/C(=O)N(C)Cc2cccs2)cc1S(=O)(=O)N1CCOCC1	26*	5	0	8	1	0
C[C@H]1CN([C@@H](C)CO)C(=O)CCCn2nncc2CO[C@H]1CN(C)C(=O)c1ccc2ccn(C)c2c1	-2	.	0	.	-5	.
